Eya2 inh = qHTS Assay for Inhibitors of the Phosphatase Activity of Eya2; recombinant Eya2, OMFP fluorescence dephosphorylation (OMFP is methylfluorescein phosphate); Potency, µM (highest dose often 76.9 µM), without a hit: at the top dose activity, negative = inhibition, most hits filed as inhibitors; 0.006% of 330,000 active; Protein phosphatase EYA2 (Homo sapiens), O00167; note: potency is the fitted concentration of half-maximal effect; % is set by controls: 0 for no effect and ±100 for the full control effect
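Eya2 (0.2 uM) preincubated 10 min at ambient with compound, then OMFP substrate added at 50 uM; 10 min reaction in 50 mM HEPES pH 7.5, 50 mM NaCl, 5 uM MgCl2, 0.05% BSA, 1 mM DTT. Fluorescence read at Ex 485/Em 525 nm.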
D1 potentiator = Potentiators of Human D1 Dopamine Receptor: qHTS. HEK293 TREx D1 cells, calcium flux, dopamine EC20 potentiation. potentiation, % at 10 µM. 0.036% of 360,000 active. AID 504651, 2011; in the data active = potentiation above about 30%; note: 0% is about no effect
GALK inh = qHTS Assay for Inhibitors of Human Galactokinase (GALK); P51570; Purified GALK, Kinase-Glo residual ATP luminescence; Potency, µM (series often up to 57.5 µM), without a hit: top-dose activity change, negative = inhibition, most hits filed as inhibitors; 0.007% of 270,000 active; AID 1868, 2009; note: potency is the fitted concentration of half-maximal effect; % is set by controls: 0 for no effect and ±100 for the full control effect
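GALK at 5 nM final was combined with compound, 35 uM ATP and 100 uM galactose in HEPES pH8.0 with MgCl2 and DTT. The reaction ran one hour at room temperature before luminescent ATP detection.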
D1 antagonist = Antagonist of Human D 1 Dopamine Receptor: qHTS; activity change, negative = inhibition, % at 10 µM; D(1A) dopamine receptor (Homo sapiens), P21728; HEK293 TREx D1 cells, calcium flux, dopamine EC80; active compounds read low; 3.2% of 360,000 active; in the data active = activity change below about -30%; note: % is set by controls: 0 for no effect and ±100 for the full control effect
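Cells carrying a force-coupled, tetracycline-inducible human D1 receptor report calcium flux. Each well gets a 10 s baseline, compound with 180 s monitoring, then an EC80 dopamine stimulus with a second 180 s kinetic read.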
USP2a inh = qHTS Assay for Inhibitors of Ubiquitin-specific Protease USP2a Using CHOP2 as the Reporter; AID 463254, 2010; USP2 core, Ub-CHOP2 coupled fluorogenic reporter, 485/531; 0.01% of 330,000 active; Potency, µM (series often up to 38.3 µM), for the others: top-dose activity change, negative = inhibition, actives largely listed as inhibitors; Ubiquitin carboxyl-terminal hydrolase 2 (Homo sapiens), O75604;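 note: potency is the fitted concentration of half-maximal effect; plate controls were DMSO wells for no effect and full inhibition by NEM control for full effect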
Target sequence (O75604 whole entry, looked up): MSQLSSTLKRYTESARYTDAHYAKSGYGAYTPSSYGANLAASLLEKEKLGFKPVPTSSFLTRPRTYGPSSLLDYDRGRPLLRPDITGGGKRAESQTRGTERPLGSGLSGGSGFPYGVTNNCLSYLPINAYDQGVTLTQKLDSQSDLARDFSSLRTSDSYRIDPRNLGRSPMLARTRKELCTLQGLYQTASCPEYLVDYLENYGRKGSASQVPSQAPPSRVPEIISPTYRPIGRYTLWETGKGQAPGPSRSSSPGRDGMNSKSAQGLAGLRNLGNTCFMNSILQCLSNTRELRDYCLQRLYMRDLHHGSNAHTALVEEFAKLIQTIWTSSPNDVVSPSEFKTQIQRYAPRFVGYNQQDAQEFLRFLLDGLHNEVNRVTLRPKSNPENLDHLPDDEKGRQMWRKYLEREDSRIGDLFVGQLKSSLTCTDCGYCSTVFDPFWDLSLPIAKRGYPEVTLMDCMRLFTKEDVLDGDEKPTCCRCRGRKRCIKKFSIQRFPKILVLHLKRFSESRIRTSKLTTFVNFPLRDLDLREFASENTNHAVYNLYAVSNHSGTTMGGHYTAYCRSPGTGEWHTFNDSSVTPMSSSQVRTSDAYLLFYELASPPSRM
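USP2 core (10nM final) preincubated 30min RT with compound in 20mM Tris-HCl pH 8.0, 2mM CaCl2, 2mM beta-mercaptoethanol, 0.05% CHAPS; 25nM Ub-CHOP2 plus 25nM reporter substrate added, fluorescence (Ex485/Em531) read after 60min.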
D1 agonist = Allosteric Agonists of the Human D1 Dopamine Receptor: qHTS; D(1A) dopamine receptor (Homo sapiens), P21728; HEK293 T-REx D1 cells, calcium flux, agonist mode; activation, % at 2 µM; 1% of 360,000 active; AID 504660, 2011; in the data active = activation above about 30%; note: 0% is about no effect
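Inducible HEK293 T-REx D1 cells, force-coupled to calcium signalling, were plated at 4000 cells/well with tetracycline and held overnight at 30 C. After no-wash calcium dye loading, compound-evoked calcium rise over 180 s flagged agonists.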
Starred values were filed as active, the others as inactive; u = inconclusive; x = not tested or not shown; ! = not active in a repeat. An excerpt weighted towards active compounds, which were near 3.9% of everything screened. Unless noted, calls come from the whole dose curve; as a rule, active = well fitted inhibition curve with a large enough effect; inconclusive = small, poorly fitted or top-dose-only effect, or effect the other way; inactive = flat fitted curve, though single readings scatter.

SMILES	Eya2 inh	D1 potentiator	GALK inh	D1 antagonist	USP2a inh	D1 agonist
CC(=O)NS(=O)(=O)c1ccc(NC(=O)c2ccc(-n3nc(C)cc3C)cc2)cc1	-2%	9	-2%	-7	4%	3
O=C(NCCSCc1ccco1)Nc1ccc(Cl)cc1	x	-6	2%	-30*	x	6
O=C(Nc1ccc([N+](=O)[O-])cc1)Nc1ccc2c(c1)OCCO2	-2%	-14	-2%	-41*	-9%	39*
CCOC(=O)c1cc(-c2ccc(F)cc2)n(CCC(=O)NCCc2ccc(C)cc2)c1C	x	-7	x	-1	x	9
c1ccc(CNCc2nnc(-c3cc4ccccc4[nH]3)s2)cc1	x	-6	x	10	x	0
Cc1ccc(O)c(CNc2cnc3ccccc3c2)c1	10%	-4	4%	-31*	-1%	11
Cc1c(NS(=O)(=O)c2ccccc2)cc(C(C)C)c(O)c1S(=O)(=O)c1ccc(Cl)cc1	x	-5	x	12	x	0
O=C(Nc1cccc([N+](=O)[O-])c1)Nc1cccs1	-4%	-12	-1%	-35*	1%	24
CCc1ccccc1NC(=O)CSc1nc2c(c(=O)[nH]1)CN(Cc1ccccc1OC)CC2	x	-2	x	-7	x	1
O=C(NCCCN1CCOCC1)c1c(O)c2cc(Br)cc(Br)c2[nH]c1=O	0%	-2	2%	-36*	2%	4
Cc1ccc2ccc3c(c2n1)NS(=O)(=O)c1ccc(C(F)(F)F)cc1-3	x	-7	x	10	x	0
Cc1cc(-c2ccc(C)c(S(=O)(=O)NCC3CCN(Cc4ccc(F)cc4)CC3)c2)on1	2%	-7	7%	-33*!	-1%	9
CCn1c(=O)n(CC)c2cc(N3CCCC3)c(NC(=O)c3ccc(C)cc3)cc21	8%	-1	-4%	-16	1%	-1
O=S(=O)(c1ccc(Cl)cc1)c1nnn2c1nc(NCc1ccccc1)c1sccc12	x	-5	x	1	x	2
CCCCn1c(N)c(N(CC(C)C)C(=O)Cn2c(=O)oc3ccccc32)c(=O)[nH]c1=O	26%	-2	x	-44*	0%	-4
CCOc1ccc(CCNC(=O)C2CCN(c3ncnc4c3nc3n4CCCCC3)CC2)cc1	x	-1	x	-14	x	0
COc1ccc(N2Cc3cccc(C(=O)Nc4ccc(Cl)cc4)c3C2=O)cc1	x	-3	x	-1	x	0
Cc1cc(C(=O)NCCc2ccc(Cl)cc2)c2c(C)nn(-c3ccccc3)c2n1	x	2	x	-2	x	2
CC(OC(=O)c1oc2ccccc2c1COc1ccccc1)C(N)=O (stereo not drawn)	0%	2	14%	-8	-5%	3
COc1ccc(OC)c(NC(=O)NCCN2CCN(c3ccccc3)CC2)c1	-4%	-7	-1%	-54*	1%	9
COc1ccc2oc(C(=O)OCC(=O)Nc3ccc(NC(C)=O)cc3)c(C)c2c1	-8%	4	x	11	2%	2
O=[N+]([O-])c1ccc(N/N=C/c2ccc[nH]2)cc1	-16%	-5	2%	-44*	-9%	79*
Cc1ccc(S(=O)(=O)N2CCOCC2)cc1C(=O)NC(=S)N1CC(C)OC(C)C1 (stereo not drawn)	u	0	3%	-35*	-1%	0
CC(CN1CCN(c2ccccc2)CC1)c1ccccc1 (stereo not drawn)	-6%	-15	2%	-59*	0%	22
CC(=O)c1ccc(NS(=O)(=O)c2ccc(CC(C)C)cc2)cc1	-30%	-17	1%	1	6%	40*
SMILES	Eya2 inh	D1 potentiator	GALK inh	D1 antagonist	USP2a inh	D1 agonist
CCOC(=O)C1=C(c2ccccc2)N=c2s/c(=C\c3ccc(O)cc3)c(=O)n2C1c1cccs1 (stereo not drawn)	-9%	2	-1%	5	1%	31*
N#CN1CCC(N[S+](=O)([O-])c2cccc(F)c2)CC1	x	13	x	-20	x	2
O=C(O)c1ccccc1-c1nc2ccccc2c(=O)[nH]1	-5%	5	2%	-40*	-7%	-1
COC(=O)c1ccc(NC(=S)NCCc2cccc(C)c2)cc1	-4%	-10	1%	-29	-1%	21
Cc1ccc(OC(C)C(=O)Nc2ccc(S(=O)(=O)N3CCOCC3)cc2)cc1 (stereo not drawn)	-4%	2	-3%	1	1%	39*
CCCCCCC(=O)Nc1cc2nc3c(nc2cc1C)c(=O)n(C)c(=O)n3C	x	0	x	-8	x	0
COc1ccc(N(C(=O)CNC(=O)c2cccs2)C(C(=O)NCC2CCCO2)c2ccccc2)cc1 (stereo not drawn)	1%	-6	-2%	-13	1%	30
C#Cc1ccc([C@@H]2C=C(C(=O)O)O[C@H](OCc3ccc(CO)cc3)C2)cc1	-12%	-6	-5%	-39*	-1%	-3
Cc1ccc(-c2nc3cc(Cl)ccc3o2)cc1NC(=O)c1cc2ccccc2o1	x	0	x	4	x	1
Cc1c(OC(=O)CNC(=O)OC(C)(C)C)ccc2c3c(c(=O)oc12)CCC3	-8%	-10	-1%	-43*	-1%	4
Cc1cc(N/N=C/c2ccc(O)c(C)c2O)nc(-c2ccccc2O)n1	-30%	-9	-4%	-32*	-12%	0
CCc1ccc2occ(CC(=O)Nc3sc4c(c3C(=O)OC)CCC4)c2c1	x	-2	x	-5	x	5
O=C(CNS(=O)(=O)c1c(Cl)cccc1Cl)OCc1csc(-c2ccccc2)n1	-15%	0	-1%	-48*	-3%	7
CN1CC2(C)OC(=O)C(Cl)=C2CC1c1ccccc1 (stereo not drawn)	8%	-6	2%	-55*	2%	3
N=c1ncn(CC(O)CN2CCOCC2)c2nc(N3CCOCC3)[nH]c12 (stereo not drawn)	-2%	-7	2%	-58*	1%	5
Cc1ccc(-c2noc(-c3ccc(N4CCCC4)c([N+](=O)[O-])c3)n2)cc1	x	-2	x	-8	x	2
O=c1c2c([N+](=O)[O-])cc([N+](=O)[O-])cc2sn1-c1ccc(Br)cc1	6%	-10	0%	-1	5%	0
Cc1ccc(CN(Cc2ccco2)C(=O)c2oc3c(C)c(C)ccc3c2C)cc1	x	1	x	-4	x	18
